KB-3-1 cytotox: KB-3-1 parental cell cytotoxicity; KB-3-1 viability, CellTiter-Glo ATP luminescence, 72 h; Potency, µM (highest dose often 46.1 µM), most hits filed as cytotoxic; 400,000 compounds, 1.4% hits; note: nearly all actives have a fitted effect of over 60% in size
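72 h, 37 °C compound treatment of KB-3-1 parental cells; CellTiter-Glo added, 10 min, luminescence read. Data corrected against DMSO-only plates and normalized before curve fitting.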
DT40 TDP1 CPT: growth inhibition of DT40 Tdp1-/-;hTDP1 cells with camptothecin (screen for TDP1 inhibitors) | chicken DT40 Tdp1-/-;hTDP1 cells + 20 nM CPT, ATP luminescence, 48 h | Potency, µM (highest dose often 46.2 µM), for inactives: top-dose activity change, negative = growth inhibition, usual class: inhibitors | 420,000 compounds, 12% hits; note: nearly all actives have a fitted effect of over 55% in size
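Chicken DT40 Tdp1-/- cells stably complemented with human TDP1 were seeded at 400 cells/well in medium containing 20 nM camptothecin, exposed to pin-transferred compounds, and grown at 37 °C for at least 48 hr. Viability was read as ATP luminescence.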
DT40 TDP1 no CPT: qHTS for Inhibitors of human tyrosyl-DNA phosphodiesterase 1 (TDP1): qHTS in cells in absence of CPT | 420,000 compounds, 15% hits | AID 686978, 2013 | DT40 Tdp1-/- hTDP1 cells, no CPT, ATP luminescence, 48 h | Potency, µM (doses to about 46.2 µM), for inactives: at the highest dose activity change, negative = growth inhibition, most hits filed as inhibitors; note: nearly all actives have a fitted effect of over 55% in size
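Growth of hTDP1-complemented DT40 Tdp1-knockout cells is measured by ATP luminescence after at least 48 hr compound exposure at 37 °C, with DMSO substituting for the 20 nM CPT used in the parallel screen.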
KB-V1 cytotox: KB-V1 MDR subline cytotoxicity | AID 1347076 | 400,000 compounds, 3.4% hits | Potency, µM (doses to about 46.1 µM), actives largely listed as cytotoxic | KB-V1 MDR cells viability, CellTiter-Glo, 72 h; note: nearly all actives have a fitted effect of over 60% in size
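In this primary screen, KB-V1 cells overexpressing P-gp are incubated with library compounds (lowest to highest concentration) for 72 h at 37 degrees C before a luminescent ATP viability read.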
HT1080 IDH1KD tx: toxicity to HT-1080 IDH1 knockdown cells (counter line); HT-1080 IDH1 knockdown viability, ATP luminescence, 48 h; Potency, µM (titrated, usually from 46.1 µM), without a hit: at the top dose activity, negative = toxicity, usual class: cytotoxic; 360,000 compounds, 2% hits;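 note: 0% = DMSO wells and -100% = cell-free medium wells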
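Luminescent ATP read-out (CellTiter-Glo, 10 min at room temperature) after 48 h compound exposure at 37 °C gave viability of IDH1-knockdown HT-1080 cells. Activity was normalised to DMSO and cell-free wells, then fitted as concentration-response curves.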
HT1080NT lethal: kills 2HG-producing HT-1080-NT fibrosarcoma cells. HT-1080-NT fibrosarcoma viability, CellTiter-Glo ATP luminescence, 48 h. Potency, µM (series often up to 46.1 µM), inactives show at the top dose activity, negative = less viability, usual class: cytotoxic. 360,000 compounds, 1.6% hits. AID 686970;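 note: NT is the 2HG producing partner of a matched IDH1 knockdown line; 0% = DMSO-treated cells and -100% = media-only wells without cells; nearly all actives have a fitted effect of over 55% in size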
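Viability of the 2HG-overproducing fibrosarcoma line after 48 hours of compound exposure at 37 degrees C was determined by luminescence with CellTiter-Glo, and concentration-effect curves were then fitted and categorized.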
* marks the source's active call; other numbers are inactive results; i = inactive; ? = inconclusive; . = not tested or not shown; [ ] = another dose, or the depositor's remark. Only some compounds are listed: those with a hit (about 19% of all), similar ones and a draw of the others. Calls come from the whole dose curve; as a rule, active = well fitted curve in the direction sought with a large enough effect; inconclusive = small, poorly fitted or top-dose-only effect, or another doubt; inactive = no such curve, though single readings can be large; an effect the other way counts as inactive or inconclusive. Unless noted, % is set by controls: 0 for no effect and ±100 for the full control effect; potency is the fitted concentration of half-maximal effect.

SMILES	KB-3-1 cytotox	DT40 TDP1 CPT	DT40 TDP1 no CPT	KB-V1 cytotox	HT1080 IDH1KD tx	HT1080NT lethal
COc1ccc(-c2c(C#Cc3ccsc3)c3cc(Br)ccc3n2C)cc1	i	?	21µM*	i	-1%	-1%
CC(C)CNC(=O)c1cccc2c1-c1ccccc1C2=O	i	19%	6%	i	11%	1%
CCOC(=O)c1sc(-c2cccc(C(F)(F)F)c2)nc1O	?	?	21µM*	i	4%	-13%
CCOC(=O)C1=CN(Cc2cccc(F)c2)S(=O)(=O)NC1CCc1ccccc1 (stereo unspecified)	i	?	26µM*	i	?	?
CC(=O)NC1CCCN(O)C(=O)/C=C(\C)CCOC(=O)C(NC(C)=O)CCCN(O)C(=O)/C=C(\C)CCOC(=O)C(NC(C)=O)CCCN(O)C(=O)/C=C(\C)CCOC1=O (stereo unspecified)	i	-3%	0%	i	-1%	0%
O=C(Nc1ccc(F)cc1)Nc1nnc(COc2ccccc2F)s1	i	15µM*	16µM*	?	15µM*	?
Cc1ccc2nc(/C(C#N)=C/c3ccc(-c4cccc([N+](=O)[O-])c4)o3)[nH]c2c1	i	?	?	i	13%	-2%
O=C(Nc1ccc2c(c1)CCC2)c1ccc(F)c(S(=O)(=O)N2CCOCC2)c1	?	?	23µM*	3.3µM*	-15%	-1%
O=C(Cc1ccccc1)NNC(=O)Nc1ccc(Cl)c(Cl)c1	i	16µM*	21µM*	i	15µM*	-15%
CSc1nsc(SCC(=O)N2CCCCC2)n1	i	21%	-16%	i	?	29%
COC(=O)C1=C(C)N(Cc2ccccc2)C(=NCc2cc(OC)c(OC)c(OC)c2)N[C@H]1CCc1ccccc1	i	21µM*	16µM*	i	-4%	-3%
O=C(C[N+]1(CC(O)c2ccccc2)CCOCC1)c1ccccc1 (stereo unspecified)	i	1%	-12%	i	.	.
CCOc1ccc(C(=O)NC(C(=O)NCCc2ccc(OC(F)F)cc2)C(C)C)cc1 (stereo unspecified)	i	-7%	-16%	i	-11%	-5%
COc1cccc(SCc2noc(C(=O)NC(C)C)c2C(=O)NC(C)C)c1	i	?	?	i	3%	-4%
Fc1cc(Br)ccc1Nc1c2c(nc3nc(-c4cccs4)nn13)CCCC2	?	21µM*	18µM*	i	.	.
CCOCCOc1nc2c(c(=O)n(C)c(=O)n2C)n1CCc1ccccc1	i	18µM*	21µM*	?	8%	6%
COc1ccc(-c2csc(NCc3ccco3)n2)cc1C	i	-27%	?	i	-13%	-14%
CCS(=O)(=O)c1ncc(N(Cc2ccccc2)Cc2ccco2)c(C(=O)Nc2ccc(C)c(C)c2)n1	i	21µM*	12µM*	i	.	.
C[C@@]12CCC=C[C@H]1[C@H](c1ccc(F)c(/C=C/c3ccccc3)c1)N(Cc1ccccc1)C2=O	i	?	16µM*	?	-10%	-18%
CCC(Cc1ccccc1)NC(=O)c1cc(S(=O)(=O)N2CCCCC2)c[nH]1 (stereo unspecified)	i	?	?	i	3%	-2%
C=CCOn1c(=O)c(-c2ccc(F)cc2)[n+]([O-])c2ccccc21	i	2%	-23%	i	10%	14%
CN(C)c1ccc(/C=C/C=C2/C=Cc3ccccc32)cc1	i	?	?	i	.	.
COc1ccc(C#Cc2ccc(C3=CC(=O)CC(C)(C)C3=O)cc2)cc1	i	?	16µM*	i	1%	-10%
COc1ccc(-c2nc3ccccc3s2)cc1	i	-17%	-26%	i	-9%	-4%
NC(=O)c1cc(-c2ccccc2)nc(N2CCOCC2)n1	i	21µM*	12µM*	i	?	?
SMILES	KB-3-1 cytotox	DT40 TDP1 CPT	DT40 TDP1 no CPT	KB-V1 cytotox	HT1080 IDH1KD tx	HT1080NT lethal
CCCCN(C=O)c1c(CC)nc2c(OCC(=O)C(C)(C)C)cccn12	i	?	-25%	i	11%	22%
Cc1cnc(NC(=O)CC(C)c2ccccc2)s1 (stereo unspecified)	21µM*	6.5µM*	5.2µM*	?	?	?
O=C(COC(=O)c1ccc(F)cc1F)Nc1cccc(S(=O)(=O)N2CCOCC2)c1	i	?	-6%	i	1%	-9%
CCOCC(=O)Nc1ccc(-c2cn3cccnc3n2)cc1	i	15µM*	-27%	i	22%	5%
C/C(=C\C(=S)Nc1ccccc1)Nc1ccc2ccccc2c1	i	18µM*	?	i	1%	3%
c1ccc(NCc2ccncc2)cc1	i	-5%	17%	i	2%	5%
CCC1CSC(Nc2ccc(C(=O)/C=C/c3ccc(OC)c(OC)c3)cc2)=N1 (stereo unspecified)	?	?	13µM*	2.9µM*	?	?
Cc1[nH]n(-c2ccc(Br)cc2)c(=O)c1C=Nc1ccc(S(=O)(=O)Nc2nccs2)cc1	i	?	?	?	-20%	-28%
CCOC(=O)c1nn(-c2ccc(Cl)cc2)c(C)cc1=O	i	-16%	2%	i	1%	7%
Cc1ccc(NC(=O)c2nc(S(C)(=O)=O)ncc2N(Cc2ccco2)Cc2ccco2)cc1C	i	?	?	i	.	.
C[C@H](NC(=O)c1nc[nH]c1C(=O)NCCCCCN)C(=O)OCc1ccccc1	i	-12%	-20%	i	5%	5%
O=C(CSc1ccccc1F)NNC(=O)c1cncc(Br)c1	i	-1%	13%	i	8%	7%
COc1ccc(OC)c(N(CC(=O)NC2CCCC2)S(=O)(=O)c2ccc(OC)c(OC)c2)c1	?	15µM*	15µM*	?	4%	6%
O=[N+]([O-])c1c(NCCCO)cc(N2CCN(Cc3ccc4c(c3)OCO4)CC2)c2nonc12	i	6.5µM*	5.8µM*	16µM*	-22%	-22%
COC(=O)c1ccc(-c2csc(NC(=O)c3c(C)noc3C)n2)cc1	i	16µM*	21µM*	i	-28%	-22%
CC(=O)Oc1c(Cl)cc(Cl)cc1/C=C/c1ccc2ccccc2n1	?	?	-6%	?	?	-4%[9.24 µM]
CN(Cc1ccccc1)C(=O)c1[nH]cnc1C(=O)NCCCCCNC(=O)OC(C)(C)C	i	?	18µM*	i	-1%	-3%
COc1cc(Cl)c(C)cc1Nc1c2c(nc3ccccc13)CCC2	4.1µM*	2.1µM*	1.5µM*	i	.	.
Cc1cc(C2=NNC(=NC3CC3)SC2)c(C)n1-c1ccccc1	i	?	23µM*	i	-21%	-13%
